# From the supplement of paper PMC12808144
# Test system: Mel-DCC-11-R
# Assay: cell viability relative to DMSO control (fraction of DMSO control); higher = less cytotoxic, active = 0.8 or less
# Settings: 1 µM; 120 h; vemurafenib co-treatment 8 µM
# Outline: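 A library of 315 approved anti-cancer drugs (TargetMol) was acoustically pre-spotted into 384-well plates and tested at 1 µM in duplicate for 120 h. Cells were added in 40 µl per well: NHEM-hTERT immortalized melanocytes at 2500/well, and patient-derived Mel-DCC-11 and its resistant subline Mel-DCC-11-R at 1500/well. The subline was tested both alone and with 8 µM of its selecting drug. Viability was read by ATPlite 1step luminescence, normalised to DMSO controls and averaged over duplicates.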
row,Compound,cell viability
1,CNNCc1ccc(C(=O)NC(C)C)cc1.Cl [Procarbazine hydrochloride],1.25 (inactive)
2,CC1(C)CCC(CN2CCN(c3ccc(C(=O)NS(=O)(=O)c4ccc(NCC5CCOCC5)c([N+](=O)[O-])c4)c(Oc4cnc5[nH]ccc5c4)c3)CC2)=C(c2ccc(Cl)cc2)C1,1.23 (inactive)
3,CC1=C(/C=C/C(C)=C/C=C/C(C)=C/C=C/C=C(C)/C=C/C=C(C)/C=C/C2=C(C)CCCC2(C)C)C(C)(C)CCC1 [Beta-Carotene],0.851 (inactive)
4,CC(C)(O)CNc1nc(Nc2ccnc(C(F)(F)F)c2)nc(-c2cccc(C(F)(F)F)n2)n1 [Enasidenib],0.834 (inactive)
5,COc1ccc2[nH]cc(CCNC(C)=O)c2c1 [Melatonine],0.839 (inactive)
6,Nc1nc(F)nc2c1ncn2[C@@H]1O[C@H](CO)[C@@H](O)[C@@H]1O [Fludarabine],0.977 (inactive)
7,CCN1CCN(Cc2ccc(Nc3ncc(F)c(-c4cc(F)c5nc(C)n(C(C)C)c5c4)n3)nc2)CC1.CS(=O)(=O)O [abemaciclib mesylate],0.723 (active)
8,CC(C)Cn1cnc2c(N)nc3ccccc3c21 [Imiquimod],1.07 (inactive)
9,C=C[C@H]1[C@@H](O[C@@H]2O[C@H](CO)[C@@H](O)[C@H](O)[C@H]2O)OC=C2C(=O)OCC[C@]21O [Swertiamarin],1.2 (inactive)
10,COc1cccc2c1C(=O)c1c(O)c3c(c(O)c1C2=O)C[C@@](O)(C(=O)CO)C[C@@H]3O[C@H]1C[C@H](N)[C@H](O[C@H]2CCCCO2)[C@H](C)O1 [Pirarubicin],0.0504 (active)
